Measurements published in publication PMC4336329 (PLoS ONE, 2015).
Among all 310,000 compounds or so, about 14,000 (4.5%) showed an effect of 50% or more. Effects have a minus sign here. This is one part of a sample in which strong results are shown more often than they occur.

The compounds below were run against human ether-à-go-go-related gene (hERG) potassium channel (human, UniProt Q12809) (assay: primary screen, population patch clamp on CHO cells stably expressing hERG; higher = less effect of the substance).
Chain of human ether-à-go-go-related gene (hERG) potassium channel (Q12809 whole entry, looked up): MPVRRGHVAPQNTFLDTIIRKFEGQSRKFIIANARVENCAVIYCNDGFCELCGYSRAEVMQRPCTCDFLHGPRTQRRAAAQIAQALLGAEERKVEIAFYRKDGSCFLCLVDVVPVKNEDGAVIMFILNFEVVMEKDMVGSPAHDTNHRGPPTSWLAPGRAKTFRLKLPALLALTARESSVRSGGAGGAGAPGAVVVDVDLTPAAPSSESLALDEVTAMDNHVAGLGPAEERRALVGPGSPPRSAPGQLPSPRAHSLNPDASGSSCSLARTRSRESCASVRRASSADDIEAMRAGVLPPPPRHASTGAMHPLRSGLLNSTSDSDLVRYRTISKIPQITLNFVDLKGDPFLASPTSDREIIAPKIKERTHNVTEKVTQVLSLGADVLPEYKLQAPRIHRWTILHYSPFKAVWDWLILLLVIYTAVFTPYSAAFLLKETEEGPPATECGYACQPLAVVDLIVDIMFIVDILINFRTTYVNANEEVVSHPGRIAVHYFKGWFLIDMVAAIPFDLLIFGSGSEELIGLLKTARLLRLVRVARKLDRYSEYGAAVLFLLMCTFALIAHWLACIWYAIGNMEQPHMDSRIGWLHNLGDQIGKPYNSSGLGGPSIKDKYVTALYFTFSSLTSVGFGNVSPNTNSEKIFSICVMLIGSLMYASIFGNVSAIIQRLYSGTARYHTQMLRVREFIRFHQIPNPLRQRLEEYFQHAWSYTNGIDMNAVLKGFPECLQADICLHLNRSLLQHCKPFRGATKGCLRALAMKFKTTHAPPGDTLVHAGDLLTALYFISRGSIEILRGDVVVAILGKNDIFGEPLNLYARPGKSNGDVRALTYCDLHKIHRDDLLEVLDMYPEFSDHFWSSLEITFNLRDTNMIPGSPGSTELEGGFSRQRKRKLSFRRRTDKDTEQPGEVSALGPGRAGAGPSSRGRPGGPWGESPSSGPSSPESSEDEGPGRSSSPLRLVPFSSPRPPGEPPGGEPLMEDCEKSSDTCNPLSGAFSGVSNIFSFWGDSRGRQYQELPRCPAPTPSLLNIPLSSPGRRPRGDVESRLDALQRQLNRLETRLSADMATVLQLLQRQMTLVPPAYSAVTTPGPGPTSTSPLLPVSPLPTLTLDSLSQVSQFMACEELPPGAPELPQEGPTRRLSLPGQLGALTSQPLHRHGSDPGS
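Also: peak tail current of the secondary pulse compared with the same well before compound.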

Going from `COc1ccc(CCNC(=O)C2CCN(S(=O)(=O)c3ccc(NC(C)=O)cc3)CC2)cc1OC` to `Cc1cccc(NC(=O)c2ccc(S(=O)(=O)N3CCC(C)CC3)cc2)n1`, the “hERG current change (%, negative = inhibition) at 10uM” value falls from 9.83% to -59.2%.

Compared with `Nc1cc(=O)[nH]c(SCC(=O)Nc2ccccc2Sc2ccccc2)n1`, `O=C(CSc1nnc(-c2ccccn2)n1-c1ccccc1)Nc1ccc2c(c1)OCO2` is lower in “hERG current change (%, negative = inhibition) at 10uM” value: 6.15% for the first, 1.81% for the second.

Going from `O=C(Cn1nnc(-c2ccccc2NC(=O)c2ccccc2F)n1)NCc1ccco1` to `O=C(c1ccccc1Br)N1N=C(c2ccccc2)CC1c1ccccc1F` (stereo not drawn), the “hERG current change (%, negative = inhibition) at 10uM” value rises from 10.1% to 15.7%.

Compared with `Cc1nc(-c2ccc(C(=O)Nc3cccc(Br)c3)cc2)cs1`, `Cc1cccc(NC(=O)c2ccc(S(=O)(=O)N3CCCCC3)cc2)n1` is lower in “hERG current change (%, negative = inhibition) at 10uM” value: 7.02% for the first, -6.69% for the second.

First: Cc1cc(C)n(Cc2ccc(Cl)cc2Cl)c(=O)c1S(=O)(=O)c1ccccc1
Second: CN(C(=O)COC(=O)c1cc(F)c(F)cc1Cl)c1ccccc1
The “hERG current change (%, negative = inhibition) at 10uM” value of the first is higher: 14.7% for the first, 0.987% for the second.

Compared with `COc1ccc(S(=O)(=O)N(CC(=O)N2CCOCC2)c2cc(Cl)ccc2OC)cc1OC`, `Cc1cccc(C(=O)Oc2ccccc2C(=O)N2CCOCC2)c1` is higher in “hERG current change (%, negative = inhibition) at 10uM” value: -16.6% for the first, -8.06% for the second.

Going from `COc1ccc(CCNC(=O)C/C(C)=N/NC(=O)C23CC4CC(CC(C4)C2)C3)cc1OC` to `CCCCNC(=O)[C@H]1C[C@H]1[C@@H](O)[C@H](CO)NC(=O)[C@H](COCc1ccccc1)NC(=O)OC(C)(C)C`, the “hERG current change (%, negative = inhibition) at 10uM” value rises from 11.7% to 21.5%.

First: Cc1ccccc1-n1c(SCC(=O)Nc2ccc3c(c2)OCO3)nnc1-c1ccccn1
Second: Cc1ccc(-n2c(SCC(=O)Nc3ccc4c(c3)OCO4)nnc2-c2ccccn2)cc1
The “hERG current change (%, negative = inhibition) at 10uM” value of the first is lower: -65.3% for the first, 4.28% for the second.

First: CCc1nnc(NC(=O)CSc2nnc(C(C)NC(=O)c3ccccc3)n2C)s1 (stereo not drawn)
Second: COc1ccc(C(=O)NC(C)c2nnc(SCC(=O)Nc3nc4ccccc4s3)n2C)cc1 (stereo not drawn)
The “hERG current change (%, negative = inhibition) at 10uM” value of the first is higher: 29.3% for the first, -59.4% for the second.

Compared with `COc1ccccc1N1CCN(C(=O)CSc2nnc3n2C(C)(C)Cc2ccccc2-3)CC1`, `CC1(C)Cc2ccccc2-c2nnc(SCC(=O)N3CCN(c4ccccc4)CC3)n21` is lower in “hERG current change (%, negative = inhibition) at 10uM” value: -37.4% for the first, -73.7% for the second.

Going from `COc1ccc(C(=O)NC(C)c2nnc(SCC(=O)NC3=NCCS3)n2C)cc1` (stereo not drawn) to `CCn1nnnc1SCC(=O)c1ccc(NC(C)=O)cc1`, the “hERG current change (%, negative = inhibition) at 10uM” value falls from 15.3% to 0.37%.

Compared with `COc1ccc(N2CCN(C(=O)CSc3nnc4n3C(C)(C)Cc3ccccc3-4)CC2)cc1`, `Cc1ccc(-n2nnnc2SCC(=O)Nc2ccccc2N2CCCCC2)cc1C` is higher in “hERG current change (%, negative = inhibition) at 10uM” value: -23.8% for the first, 14.3% for the second.

First: C/C=C(\C)CN1CCC(Oc2cccc(C(=O)NCc3ccccn3)c2)CC1
Second: CC(NC(=O)COc1ccccc1)C(c1cccs1)N1CCCC1 (stereo not drawn)
The “hERG current change (%, negative = inhibition) at 10uM” value of the first is lower: -4.59% for the first, -2.64% for the second.

Going from `COC(=O)CN(c1cccc(C(C)=O)c1)S(C)(=O)=O` to `CON(C)S(=O)(=O)c1cccc(C(=O)NC2CCSc3ccccc32)c1` (stereo not drawn), the “hERG current change (%, negative = inhibition) at 10uM” value falls from 9.02% to -9.64%.

First: CCc1cccc(NC(=O)C2CCCN2S(=O)(=O)c2ccc3c(c2)n(C)c(=O)c(=O)n3C)c1 (stereo not drawn)
Second: CC1CCCCN1S(=O)(=O)c1ccc(NC(=O)c2cccc(-n3cnnn3)c2)cc1 (stereo not drawn)
The “hERG current change (%, negative = inhibition) at 10uM” value of the first is higher: -9.62% for the first, -18.4% for the second.

First: Cc1ccc(NC(=O)c2ccc(Cl)c(S(=O)(=O)N3CCCCC3)c2)nc1
Second: Cc1ccc(NC(=O)c2ccc(Cl)c(S(=O)(=O)N3CCCCCC3)c2)nc1
The “hERG current change (%, negative = inhibition) at 10uM” value of the first is higher: -23.4% for the first, -57.9% for the second.

Compared with `Cc1ccnc(NC(=O)c2ccc(Cl)c(S(=O)(=O)N3CCCCC3)c2)c1`, `Cc1ccnc(NC(=O)c2ccc(Cl)c(S(=O)(=O)N3CCCC3)c2)c1` is higher in “hERG current change (%, negative = inhibition) at 10uM” value: -79.1% for the first, -15.7% for the second.

Compared with `Cc1cccc(NC(=O)c2ccc(S(=O)(=O)N3CCCCCC3)cc2)n1`, `Cc1cccc(NC(=O)c2ccc(Cl)c(S(=O)(=O)N3CCCCCC3)c2)n1` is lower in “hERG current change (%, negative = inhibition) at 10uM” value: -4.07% for the first, -25.1% for the second.

Going from `Cc1cccc(NC(=O)c2ccc(C)c(S(=O)(=O)N3CCCCC3)c2)n1` to `Cc1cccc(NC(=O)c2ccc(Cl)c(S(=O)(=O)N3CCCCC3)c2)n1`, the “hERG current change (%, negative = inhibition) at 10uM” value falls from -36.7% to -71.3%.

Compared with `Cc1ccnc(NC(=O)c2ccc(S(=O)(=O)N3CCCCC3)cc2)c1`, `Cc1ccc(NC(=O)c2ccc(Cl)c(S(=O)(=O)N3CCCC3)c2)nc1` is higher in “hERG current change (%, negative = inhibition) at 10uM” value: -17.9% for the first, -8.97% for the second.

First: Cc1c(Cl)cccc1N1C(=O)C2ON(c3ccccc3)C(c3cccnc3)C2C1=O (stereo not drawn)
Second: COc1ccccc1CNC(=O)CCCOc1cc(=O)n(C)c2ccccc12
The “hERG current change (%, negative = inhibition) at 10uM” value of the first is lower: 4.12% for the first, 4.57% for the second.

Compared with `Cn1c(CNC(=O)OC(C)(C)C)nnc1SCC(=O)N1CCOCC1`, `CCC(C)(C)n1nnnc1C(c1ccc(C)cc1)N1CCN(Cc2ccc3c(c2)OCO3)CC1` (stereo not drawn) is lower in “hERG current change (%, negative = inhibition) at 10uM” value: 8.91% for the first, -50.3% for the second.

Going from `CSc1nc2nc(-c3ccc(F)cc3)c(CCN3CCN(C)CC3)cn2n1` to `CC(C)(C)n1nnnc1C(c1ccc(F)cc1)N1CCN(Cc2ccc3c(c2)OCO3)CC1` (stereo not drawn), the “hERG current change (%, negative = inhibition) at 10uM” value falls from -2.66% to -37.8%.

Compared with `Cc1cc(NC(=O)CSc2nc3ccccc3n2CC(C)C)no1`, `CC(C)n1c(SCc2cc(=O)[nH]c3ccccc23)nc2c1c(=O)n(C)c(=O)n2C` is lower in “hERG current change (%, negative = inhibition) at 10uM” value: 19.2% for the first, -7.13% for the second.

First: COc1ccccc1N1CCN(C2CCCN(C(=O)CCn3cncn3)C2)CC1 (stereo not drawn)
Second: Cn1ncc(Cl)c1C(=O)N1CCN(c2cccc(Cl)c2)CC1
The “hERG current change (%, negative = inhibition) at 10uM” value of the first is higher: 13% for the first, -8.7% for the second.

Compared with `CCC1(CC)C(=O)N(C)C(=O)NC1=Nc1ccccc1`, `CCN(CC)CCN1C(=O)C(=O)/C(=C(/O)c2ccc(OC(C)C)cc2)C1c1cccs1` (stereo not drawn) is lower in “hERG current change (%, negative = inhibition) at 10uM” value: 15.8% for the first, 0.529% for the second.

First: CCC(C)(C)n1nnnc1C(c1ccc2ncccc2c1)N1CCN(Cc2ccc3c(c2)OCO3)CC1 (stereo not drawn)
Second: CC(C)(C)n1nnnc1C(c1cccs1)N1CCN(Cc2ccc3c(c2)OCO3)CC1 (stereo not drawn)
The “hERG current change (%, negative = inhibition) at 10uM” value of the first is lower: -69.7% for the first, -19.4% for the second.

First: Cc1ccc(C(c2nnnn2Cc2cccs2)N2CCN(Cc3ccc4c(c3)OCO4)CC2)cc1 (stereo not drawn)
Second: CCN1CCN(C(c2ccccc2)c2nnnn2Cc2ccc3c(c2)OCO3)CC1.Cl (stereo not drawn)
The “hERG current change (%, negative = inhibition) at 10uM” value of the first is lower: -75.3% for the first, -39.1% for the second.

Going from `CCC(C)(C)n1nnnc1C(c1ccc2ncccc2c1)N1CCCCCC1` (stereo not drawn) to `CCC(C)(C)n1nnnc1C(c1ccc2ncccc2c1)N1CCCC(C)C1` (stereo not drawn), the “hERG current change (%, negative = inhibition) at 10uM” value falls from 6.75% to -13.6%.

Going from `COCCn1nnnc1C(c1ccccc1)N1CCN(Cc2ccc3c(c2)OCO3)CC1.Cl` (stereo not drawn) to `Cc1ccc(-c2cccc(CN3CCN(C4CCN(C(C)C)CC4)C(CCO)C3)c2)o1` (stereo not drawn), the “hERG current change (%, negative = inhibition) at 10uM” value falls from -21.6% to -59.4%.

First: Cc1cc(C(=O)N/N=C/c2cc(Br)c(Br)o2)n[nH]1
Second: O=C(O)CNC(=O)c1ccccc1Br
The “hERG current change (%, negative = inhibition) at 10uM” value of the first is higher: 16% for the first, 9.63% for the second.

Compared with `CC1CCCCN1S(=O)(=O)c1ccc(-n2cnnn2)cc1` (stereo not drawn), `CC1CCCCN1C(=O)C1CCN(S(=O)(=O)c2ccc(-n3cnnn3)cc2)CC1` (stereo not drawn) is lower in “hERG current change (%, negative = inhibition) at 10uM” value: -50.1% for the first, -61.5% for the second.

Going from `O=C(C1CCN(S(=O)(=O)c2ccc(-n3cnnn3)cc2)CC1)N1CCCCC1` to `CC1CCN(C(=O)C2CCN(S(=O)(=O)c3ccc(-n4cnnn4)cc3)CC2)CC1`, the “hERG current change (%, negative = inhibition) at 10uM” value rises from -30.1% to -13.7%.

Going from `CC1CCCCN1S(=O)(=O)c1ccc(S(=O)(=O)N2CCCC2)cc1` (stereo not drawn) to `CN(Cc1ccccc1)C(=O)CCC1CCN(S(=O)(=O)N(C)C)CC1`, the “hERG current change (%, negative = inhibition) at 10uM” value falls from 5.9% to -18.4%.

Going from `COc1ccc(C(CNC(=O)c2cccc(S(=O)(=O)NCc3ccccc3)c2)N(C)C)cc1` (stereo not drawn) to `COc1ccc(CC(=O)OC2CCCN(C)C2)cc1.Cl` (stereo not drawn), the “hERG current change (%, negative = inhibition) at 10uM” value rises from -24.3% to 19.3%.

Compared with `CC(C)N1CCC(N2CCN(Cc3ccc(-c4ccc(Cl)cc4)o3)CC2CCO)CC1` (stereo not drawn), `CC(C)N1CCC(N2CCN(Cc3ccc(-c4ccccc4Cl)o3)CC2CCO)CC1` (stereo not drawn) is lower in “hERG current change (%, negative = inhibition) at 10uM” value: -64.5% for the first, -66.6% for the second.

Going from `CC(C)N1CCC(N2CCN(Cc3cccnc3)CC2CCO)CC1` (stereo not drawn) to `CC(C)N1CCC(N2CCN(CCCc3ccccc3)CC2CCO)CC1` (stereo not drawn), the “hERG current change (%, negative = inhibition) at 10uM” value falls from 20.3% to 10.1%.

Compared with `CC(C)N1CCN(Cc2ccc(-c3ccccc3Cl)o2)CC1CCO` (stereo not drawn), `CC(C)N1CCN(Cc2ccccc2-c2ccco2)CC1CCO` (stereo not drawn) is higher in “hERG current change (%, negative = inhibition) at 10uM” value: -54.8% for the first, -35.3% for the second.

Going from `CC(C)N1CCC(N2CCN(Cc3ccc4nonc4c3)CC2CCO)CC1` (stereo not drawn) to `CC(C)N1CCC(N2CCN(Cc3ccc4nsnc4c3)CC2CCO)CC1` (stereo not drawn), the “hERG current change (%, negative = inhibition) at 10uM” value rises from -27.5% to -8.62%.

Going from `CC(C)N1CCC(N2CCN(C/C=C/c3ccccc3)CC2CCO)CC1` (stereo not drawn) to `Cc1ccc(-c2cccc(CN3CCN(C(C)C)C(CCO)C3)c2)o1` (stereo not drawn), the “hERG current change (%, negative = inhibition) at 10uM” value rises from -7.17% to 13.4%.

Compared with `CC(C)N1CCN(Cc2ccc(Sc3nncn3C)o2)CC1CCO` (stereo not drawn), `CCNC(=S)N1CCC(c2nc3ccccc3s2)CC1` is lower in “hERG current change (%, negative = inhibition) at 10uM” value: 22.9% for the first, -25.7% for the second.

Compared with `CC(C)(C#N)Nn1cnnc1`, `c1ccc(-c2noc(CC3CCCCC3)n2)nc1` is lower in “hERG current change (%, negative = inhibition) at 10uM” value: 17.1% for the first, 6.32% for the second.
